High-throughput results (PubChem BioAssay)
Pf growth 48h: Primary qHTS for delayed death inhibitors of the malarial parasite plastid, 48 hour incubation; P. falciparum luciferase growth in erythrocytes, 48 h; Potency, µM (top dose mostly 28.7 µM), actives largely listed as inhibitors; 310,000 tested, 5.9% active
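Here the parasites carry a stable luciferase gene and grow inside erythrocytes in Albumax-based RPMI medium with compound for one erythrocytic cycle. Activity is scored as loss of luminescent signal.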
Pf growth 96h: Primary qHTS for delayed death inhibitors of the malarial parasite plastid, 96 hour incubation | P. falciparum luciferase reporter growth, 96 h | Potency, µM (doses to about 28.7 µM), usual class: inhibitors | 320,000 tested, 6.9% active
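Two parasite generations (96 h, 37 C, 5% CO2) of compound exposure in infected erythrocytes (0.05% parasitemia, 2% hematocrit). Luciferase-reporter P. falciparum; decreased luminescence indicates inhibited growth, aimed at apicoplast-acting delayed death.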
NS1 inh: qHTS Assay for Inhibitors of Influenza NS1 Protein Function; AID 2326, 2010; 270,000 tested, 0.4% active; Potency, µM (top dose mostly 46.1 µM); calls by dose curve; further: actives are rising curves; nearly all actives have a fitted effect of over 50% in size
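A cell-based growth assay was used: compounds that relieve NS1-induced slow growth of budding yeast raise OD600. Assay medium was yeast nitrogen base with ammonium sulphate and -URA supplement, pH 6.0, with 2% galactose.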
SARS PLP yeast: qHTS of Yeast-based Assay for SARS-CoV PLP | S. cerevisiae expressing SARS-CoV PLpro, growth rescue | Potency, µM (series often up to 32.9 µM), most hits filed as activators | 330,000 tested, 0.19% active; calls by dose curve; further: nearly all actives have a fitted effect of over 55% in size
Large screens that a line does not name were inactive; ! = not confirmed by another sample. Hits are enriched below; roughly 10% of the tested compounds scored in any of these assays. Unless noted, the call rests on the fitted dose curve; in most records, active means well fitted inhibition curve with a large enough effect; inconclusive means small, poorly fitted or top-dose-only effect, or another doubt; inactive means no such curve, though single readings can be large or run the other way.

N#Cc1ccc2c(c1)C[C@]1(c3ccsc3)OC3=C(C(=O)OC4(CCCCC4)C3)C2O1	Pf growth 48h inconclusive, Pf growth 96h inconclusive, NS1 inh inconclusive
COc1ccc(OC2C(=O)N(c3cc(C)ccc3C)C2c2ccc(OC)c(OC)c2)cc1 (stereo not drawn)	Pf growth 48h 7.4µM
O=S(=O)(c1cccc(-c2cn3cccnc3n2)c1)N1CCOCC1	Pf growth 48h inconclusive, NS1 inh inconclusive
CCn1c(SCc2cccc(F)c2)nc2c(c1=O)SCC2	Pf growth 48h inconclusive (no result: NS1 inh)
Cn1nnnc1Sc1ncnc2scc(-c3ccc(C#N)cc3)c12	Pf growth 48h 4.65µM, Pf growth 96h 1.85µM (no result: NS1 inh)
CCCc1nnc(NC(=O)CCC(=O)N2CCN(CCOC(c3ccccc3)c3ccccc3)CC2)s1	Pf growth 48h 10.4µM, Pf growth 96h inconclusive
COc1cc(C(C(=O)NC2CCCC2)N(C(=O)c2snc(C(N)=O)c2N)c2ccccc2)cc(OC)c1OC (stereo not drawn)	Pf growth 48h inconclusive, Pf growth 96h 8.3µM, NS1 inh inconclusive
CCOC(=O)C1CCCN(c2ncnc3c2[nH]c2cccc(OC)c23)C1 (stereo not drawn)	Pf growth 48h 12µM, NS1 inh inconclusive (no result: Pf growth 96h)
CCCCCCNC(=O)N[C@H](Cc1ccc(O)cc1)C(=O)NCCC[C@H]1CN2C(=NC[C@H]2CCC)N1CC1CCC1	Pf growth 48h 7.38µM, Pf growth 96h 2.94µM
Cc1cc(NC(=O)Cc2cc(F)cc(F)c2)no1	none
COc1cc(C2CC(=O)C=C(O)C2)cc(OC)c1OC (stereo not drawn)	Pf growth 48h 5.9µM, Pf growth 96h inconclusive
COc1ccc(OC)c(NC(=O)c2ccccc2N(Cc2ccccc2)S(C)(=O)=O)c1	Pf growth 48h inconclusive
Cn1nnnc1Sc1ncnc2scc(-c3ccc(-c4ccccc4)cc3)c12	none (no result: Pf growth 48h, Pf growth 96h, NS1 inh)
CCNC(=S)Nc1ccc(C)c(S(=O)(=O)Nc2ccccc2OC)c1	none
CCN(CC)c1ccc(NC(=O)COc2ccccc2C#N)cc1S(=O)(=O)Nc1ccc(OC)cc1	Pf growth 48h 8.3µM, Pf growth 96h 4.1µM
O=C(CN(CC1CCCO1)C(=O)CNS(=O)(=O)c1ccc(Cl)cc1)NCC1CCCO1 (stereo not drawn)	none
CCOC(=O)C1CCN(S(=O)(=O)c2ccc3c(c2)CC(C)N3C(=O)C2CC2)CC1 (stereo not drawn)	Pf growth 48h inconclusive, Pf growth 96h inconclusive
CC1CCCN(C(=O)CCCC(=O)N2CCCC(C)C2)C1 (stereo not drawn)	none
O=C(COC(=O)/C=C/c1cccc(Cl)c1)NC1CC1	Pf growth 96h inconclusive (no result: NS1 inh)
COc1ccc(-c2cc(C#N)nc(N3CCNCC3)n2)cc1	Pf growth 96h 2.6µM (no result: Pf growth 48h)
O=C(CN1C(=O)NC2(CCCCCC2)C1=O)c1ccc2c(c1)OCCO2	Pf growth 96h 8.3µM
CCCN(CCC)C(=O)c1cc([N+](=O)[O-])cc2c1-c1ccc([N+](=O)[O-])cc1C2=C(C#N)C#N	Pf growth 48h 12µM, Pf growth 96h 12µM
COc1ccc(NC(=O)Nc2ccc(C(=O)N3CCOCC3)cc2)c(OC)c1	none
COCCCn1c(SCC(=O)NC2CCCCC2)nnc1-c1ccncc1	Pf growth 96h 8.28µM
Cn1nnnc1Sc1ncnc2scc(-c3cccc(F)c3)c12	Pf growth 48h 4.65µM, Pf growth 96h inconclusive (no result: NS1 inh)
O=[N+]([O-])c1ccc([As](=O)(O)O)cc1	Pf growth 48h 3µM, Pf growth 96h 1.7µM (no result: NS1 inh, SARS PLP yeast)
COc1ccc(-c2cc(C#N)nc(NN)n2)cc1	Pf growth 48h inconclusive, Pf growth 96h 2.9µM, NS1 inh inconclusive
COc1ccccc1/C=C1/SC(=O)N(CCC(=O)Nc2ccc(S(=O)(=O)Nc3nccs3)cc2)C1=O	Pf growth 96h 13µM
CN1CCN(C2=Cc3ccc(Cl)cc3Sc3ccc(F)cc32)CC1	Pf growth 48h 13µM, Pf growth 96h 12µM
Cc1ccc(C(=O)N/N=C/c2cn(Cc3ccccc3)c3ccccc23)cn1	none
Cc1ccc(C(C)C)c(OCC(=O)N2CCN(Cc3nc4cc([N+](=O)[O-])ccc4n3C)CC2)c1	Pf growth 96h 12µM
Cc1csc(SCC(=O)c2ccc(S(=O)(=O)N3CCOCC3)cc2)n1	Pf growth 48h inconclusive, Pf growth 96h 10.4µM
CC(C)C[C@@H](NC(=O)[C@@H](Cc1ccccc1)NC(=O)c1cnccn1)B(O)O	Pf growth 48h 0.12µM, Pf growth 96h 0.0338µM (no result: NS1 inh, SARS PLP yeast)
CCOC(=O)C1=C(C)N=C2SCCC(=O)N2C1c1cccs1 (stereo not drawn)	none
O=c1[nH]ccc2c([N+](=O)[O-])cccc12	none
Cc1ccc2oc(=O)c3cnn(CC(=O)NCCN(C)C)c3c2c1	none
Cc1nnc(Cl)c2nn(-c3ccccc3)c(C)c12	Pf growth 48h 0.33µM, Pf growth 96h 0.59µM
O[C@H](CNc1ccccn1)c1ccccc1	none (no result: Pf growth 48h, Pf growth 96h, SARS PLP yeast)
Cc1cccc(OCCCC(=O)Nc2ccc(S(=O)(=O)Nc3ncccn3)cc2)c1C	Pf growth 96h 2.1µM
COc1ccc(C(=O)/C=C/C(=O)N(CC(=O)NC2CCCCC2)CC2CCCO2)c(O)c1 (stereo not drawn)	Pf growth 48h inconclusive
Cc1cc(C)n(C(=O)CNC(=O)c2cccc(Cl)c2)n1	none
O=C(CSc1ncccn1)Nc1ncc(C(F)(F)F)cc1Cl	none
CCOc1ccccc1N(CC(=O)Nc1ccc2c(c1)OCCO2)S(C)(=O)=O	Pf growth 96h 4.1µM
CCCN(Cc1nnc(-c2ccccc2Cl)o1)C(=O)c1cccc(S(=O)(=O)N2CCOCC2)c1	Pf growth 48h inconclusive, Pf growth 96h inconclusive
CCCCS(=O)(=O)/C=C\C1C2C=CC(C2)C1S(=O)(=O)CCCC (stereo not drawn)	Pf growth 96h inconclusive
O=C(N/N=C/c1ccc2c(c1)OCO2)c1ccc2c(c1)OCCO2	none
CCOC(=O)C1=C(C)NC(C)=C(C(=O)OCC)C1c1sccc1C	Pf growth 48h 5.2µM
COCCn1c(SCC(=O)N(C)c2ccccc2)nc2c([nH]c3ccccc32)c1=O	Pf growth 48h inconclusive, Pf growth 96h inconclusive
CC1(c2ccccc2)O[C@@H]2C[C@H]3[C@@H]4CCC5=CC(=O)C=C[C@]5(C)[C@@]4(F)[C@@H](O)C[C@]3(C)[C@]2(C(=O)CO)O1 (stereo partly drawn)	Pf growth 48h 0.83µM, Pf growth 96h 1.9µM
c1ccc(CNc2ccc(N3CCOCC3)cc2)cc1	none (no result: Pf growth 48h, Pf growth 96h, NS1 inh)
CCc1cccc(NS(=O)(=O)c2c(C)nc3sc(CC)nn3c2=O)c1	Pf growth 96h inconclusive
CCCOc1ccc(C(=O)Nc2ccc(S(=O)(=O)NC3=NCCCCC3)cc2)cc1	Pf growth 48h 5.9µM, Pf growth 96h 10µM (no result: NS1 inh)
Cc1cc(C(=O)N/N=C/c2ccc([N+](=O)[O-])o2)c(C)o1	Pf growth 48h 3.7µM, Pf growth 96h 3.3µM
NC(=O)C1(N2CCCCC2)CCN(C(=O)NC2CCCCC2)CC1	Pf growth 96h 15µM
O=C(N/N=C/c1ccc2c(c1)OCO2)c1ccc(NC(=O)c2ccc(F)cc2)cc1	Pf growth 48h 2.3µM
CN(C)[C@@H]1C(=O)C(C(N)=O)=C(O)[C@@]2(O)C(=O)C3=C(O)c4c(O)cccc4[C@@](C)(O)C3[C@H](O)C12 (stereo partly drawn)	Pf growth 48h 15µM!, Pf growth 96h 12µM! (no result: NS1 inh, SARS PLP yeast)
C=C1CC2C(CC[C@]3(C)C(=O)CCC23)[C@]2(C)C=CC(=O)C=C12 (stereo partly drawn)	Pf growth 48h inconclusive, Pf growth 96h 13.5µM (no result: NS1 inh, SARS PLP yeast)
CNC(=S)N1N=C(c2ccc(OC)cc2)CC1c1ccccc1Cl (stereo not drawn)	Pf growth 48h inconclusive, Pf growth 96h inconclusive
O=C(COC(=O)c1ccc(O)cc1O)NC1CCCCCC1	Pf growth 96h inconclusive (no result: NS1 inh)
